Screening results from PubChem.
Most compounds without a hit are left out; they make up all but 27% or so of the library.
CYP2C19 inh: blocks human cytochrome P450 2C19 | CYP2C19 Supersomes, luciferin-H EGE luminescence, 30 min | 96,000 compounds, 21% hits | inhibition, % at 5 µM | AID 778;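 active = CYP2C19 inhibition above a set limit at 5 µM in the primary screen, cut at about 50% in these data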
CYP2C9 inh: blocks human cytochrome P450 2C9; P11712; inhibition, % at 5 µM; AID 777; CYP2C9 Supersomes, luciferin-H conversion, luminescence; 96,000 compounds, 20% hits;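 active = blocking of liver enzyme CYP2C9 beyond about 50% at 5 µM, limit read from the data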
Target sequence (P11712 whole entry, looked up): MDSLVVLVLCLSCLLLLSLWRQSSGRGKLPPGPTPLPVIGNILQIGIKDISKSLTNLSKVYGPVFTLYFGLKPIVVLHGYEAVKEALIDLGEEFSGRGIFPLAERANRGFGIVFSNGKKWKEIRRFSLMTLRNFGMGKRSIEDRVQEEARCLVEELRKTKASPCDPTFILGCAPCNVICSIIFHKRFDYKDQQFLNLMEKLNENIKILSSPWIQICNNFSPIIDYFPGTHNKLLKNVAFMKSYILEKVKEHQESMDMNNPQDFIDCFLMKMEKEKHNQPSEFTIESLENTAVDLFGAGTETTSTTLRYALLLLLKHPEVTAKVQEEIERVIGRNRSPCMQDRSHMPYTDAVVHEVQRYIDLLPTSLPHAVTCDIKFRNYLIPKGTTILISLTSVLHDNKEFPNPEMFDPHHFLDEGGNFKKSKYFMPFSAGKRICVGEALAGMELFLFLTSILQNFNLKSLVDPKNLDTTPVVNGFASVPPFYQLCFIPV
CYP2C19 activ: cytochrome P450 2C19 (human) activation; activation factor at 5 µM; 96,000 tested, under 10 active; P33261; recombinant CYP2C19, luciferin-H EGE luminescence; hits give high values; 0 = fully inhibited enzyme, 1 = untreated enzyme; AID 1025;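 active = activation factor of at least 2 at 5 µM in the primary screen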
Cav3 T inh: inhibitors of human Cav3.2 T-type calcium channel | O95180 | Cav3.2-expressing cells, Fluo-4 calcium fluorescence FDSS; hits give low values | B-score at 10 µM | 100,000 compounds, 4% hits;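 active = single-dose well whose peak fluorescence ratio is a statistical outlier from its plate by either plate-standardised score or position-corrected B-score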
CYP2C9 act: CYP2C9 (human) activation | recombinant CYP2C9, luciferin-H conversion, luminescence; hits give high values; factor 1 = untreated enzyme, 0 = blocked | 96,000 compounds, 1.4% hits | P11712 | activation factor at 5 µM;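 active = activation factor of 2 or more for CYP2C9 at a 5 µM dose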
Large screens that a line does not name were inactive.

CCOc1ccc(NC(=O)C2CSC(c3ccncc3)=N2)cc1 (stereo not given)	none (no result: CYP2C19 inh, CYP2C9 inh, CYP2C19 activ, CYP2C9 act)
Cc1cccc2cc(CN(CCCO)C(=O)Nc3cccc(Cl)c3)c(=O)[nH]c12	CYP2C19 inh 70.8, CYP2C9 inh 81.0
COCCSc1ccccc1C(=O)Nc1ccncc1	CYP2C19 inh 92, CYP2C9 inh 84
N#CCCN1CCN(C(CNS(=O)(=O)c2ccc(Cl)cc2)c2ccccc2)CC1 (stereo not given)	CYP2C19 inh 90
COc1ccc(S(=O)(=O)N2CCC(n3cnc4cc(C(F)(F)F)ccc43)CC2)cc1	CYP2C19 inh 74.5, Cav3 T inh -6.17
Cc1ccc2c(CN3C(=O)NC(C)(c4ccc5c(c4)OCO5)C3=O)cc(=O)oc2c1 (stereo not given)	CYP2C19 inh 92, CYP2C9 inh 98
CC1Cc2ccccc2N1C(=O)c1cc2sccc2n1Cc1ccc(F)cc1 (stereo not given)	Cav3 T inh -5.57 (no result: CYP2C19 inh, CYP2C9 inh, CYP2C19 activ, CYP2C9 act)
C=CCc1ccc(O)c(-c2ccc(O)c(CC=C)c2)c1	Cav3 T inh -5.42 (no result: CYP2C19 inh, CYP2C9 inh, CYP2C19 activ, CYP2C9 act)
Clc1cc(Br)ccc1OCCOCCN1CCOCC1	CYP2C19 inh 81.0
O=C(COC(=O)c1cc(S(=O)(=O)N2CCOCC2)cs1)c1ccccc1	none
C=CCn1c(-c2csc(-c3ccc(Cl)cc3)n2)n[nH]c1=S	CYP2C19 inh 81
N#CC1=C(SCC(=O)NCc2ccccc2)NC(=O)CC1c1ccco1 (stereo not given)	CYP2C19 inh 67, CYP2C9 inh 88
COc1cc(-c2nnc(SCc3cc(=O)oc4cc(C)ccc34)o2)cc(OC)c1OC	CYP2C19 inh 66.2, CYP2C9 inh 82.9
CCC(SCC(=O)OC)C(=O)Nc1nnc(C(C)C)s1 (stereo not given)	none
CCCCC(=NCCO)C1=C(O)C(C(=O)OC)C(C)(C)CC1=O (stereo not given)	none
CCOc1ccc(S(=O)(=O)N(C)c2ccc(OCC(=O)NCc3ccco3)cc2)cc1	CYP2C19 inh 86, CYP2C9 inh 100
CCOC(=O)Cc1csc(NC(=O)c2ccc(Cl)nc2)n1	none
COc1ccc2[nH]c(=O)c(CN(Cc3nnnn3Cc3ccco3)C3CCCCC3)cc2c1	CYP2C19 inh 89, CYP2C9 inh 75
Brc1ccc(-c2noc3c2-c2nc(-c4ccccc4)sc2CC3)cc1	none (no result: CYP2C19 inh, CYP2C9 inh, CYP2C19 activ, CYP2C9 act)
COc1ccc(OC)c2c(C)cc(N3CCCN(C)CC3)nc12	none
COc1ccc(-c2csc(NC(C)c3nc4cc(Cl)c(Cl)cc4n3CCCO)n2)cc1 (stereo not given)	none (no result: CYP2C19 inh, CYP2C9 inh, CYP2C19 activ, CYP2C9 act)
O=C(Nc1ccccc1C(=O)NCc1cccnc1)c1ccco1	CYP2C19 inh 78, CYP2C9 inh 54
NC(=O)C1CCN(C(=O)OCc2ccccc2)CC1	none
Cc1ccc(C(=O)N/N=C/c2cc(C)n(-c3ccc(Br)cc3)c2C)cc1[N+](=O)[O-]	none
CC(C)NS(=O)(=O)c1ccc(OCC(=O)Nc2cccc3ccccc23)cc1	CYP2C19 inh 88, CYP2C9 inh 82, Cav3 T inh -3.6
COc1ccccc1-c1cc(C(=O)Nc2sc3c(c2C#N)CCC(C)C3)c2ccccc2n1 (stereo not given)	none
Cc1ccc(C(=O)Nc2nc3ccccc3c(=O)s2)cc1	none
CC(C)CN(C#N)c1nc(N2CCOCC2)nc(N2CCOCC2)n1	CYP2C9 inh 51
CC(C)C(=O)Nc1cccc(NC(=S)NC(=O)c2ccc([N+](=O)[O-])cc2)c1	Cav3 T inh -4.02
COc1ccc(-c2csc(Nc3cccnc3)n2)cc1	none
CCCCNC(=O)CCCn1c(=O)c2ccccc2n(CC(=O)NCCC2=CCCCC2)c1=O	CYP2C19 inh 67, CYP2C9 inh 72 (no result: Cav3 T inh)
COc1ccc(-c2nnc(SC(C)C(=O)NCc3ccc4c(c3)OCO4)n2Cc2ccco2)cc1 (stereo not given)	Cav3 T inh -5.3
Cc1c(C)n(C(=O)CN2CCC(C(N)=O)CC2)c2ccccc12	none
COc1ccc(C(=O)N2CCOCC2)cc1Br	CYP2C9 act 2.3
CCCS(=O)(=O)N1CCC(C(=O)NCc2ccco2)CC1	none
COc1ccc(Nc2nnc(SCC(=O)c3cc(C)n(CC4CCCO4)c3C)s2)cc1 (stereo not given)	CYP2C19 inh 72, CYP2C9 inh 59
Cc1ccc(NC(=O)CS(=O)(=O)c2c[nH]c3ccccc23)c(C)c1	CYP2C19 inh 74.8
CCOC(=O)CC(=O)CSc1nc(-c2cccnc2)cc(C)c1C#N	CYP2C9 inh 81.1
COC(=O)C1=C(C)N=C2SCCC(=O)N2C1/C=C/c1ccccc1 (stereo not given)	none
FCCCOc1ccc(/C=N/OCc2ccc(Cl)cc2)cc1	none
Cc1ccccc1NC(=O)Cn1nnc2c(cnn2-c2ccc(F)cc2)c1=O	none (no result: Cav3 T inh)
COC(C[C@@H]1O[C@@H]1[C@H](O)COCc1ccccc1)OC	none (no result: CYP2C19 inh, CYP2C9 inh, CYP2C19 activ, CYP2C9 act)
O=C(Nc1ccc2c(c1)OCCO2)NC1CCCCC1	none
